Test results taken from PubChem BioAssay (NCI).
About 79,000 compounds went through this panel and 15% of them were active in at least one assay; those are over-represented in the sample as a whole. Active and inactive are the calls of the source. Rule as the data show it: active = growth inhibition above about 70%; inactive = the rest.

Key:
[1] = NCI Yeast Anticancer Drug Screen. Data for the rad50 strain (AID 155);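 also: 0% = growth of vehicle-only cultures of the same strain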; conditions: S. cerevisiae rad50 strain growth inhibition; at 50.0 µM; stronger effect = higher value
Method in brief: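 Vehicle-treated cultures provide the reference for the growth inhibition reported for compound-exposed, repair-deficient yeast.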

[2] = NCI Yeast Anticancer Drug Screen. Data for the mec2-1 strain (AID 157); conditions: S. cerevisiae mec2-1 strain, at 50.0 µM, stronger effect = higher value
Method in brief: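 mec2-1 yeast strain, carrying an alteration in DNA damage repair or cell cycle control, was exposed to compounds; growth inhibition was measured relative to vehicle-treated controls.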

[3] = NCI Yeast Anticancer Drug Screen. Data for the sgs1 mgt1 strain (AID 161);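 also: 0% = growth of cultures given vehicle only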; conditions: S. cerevisiae sgs1 mgt1 strain, at 50.0 µM, stronger effect = higher value
Method in brief: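 Yeast cells carrying a defined DNA-repair defect were exposed to test compounds. Growth inhibition was measured relative to vehicle-treated controls.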

[4] = NCI Yeast Anticancer Drug Screen. Data for the cln2 rad14 strain (AID 165);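 also: 0% = growth equal to vehicle treated cultures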; conditions: S. cerevisiae cln2 rad14 strain, at 50.0 µM, stronger effect = higher value
Method in brief: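 Yeast carrying cln2 and rad14 alterations (cell cycle control and DNA damage repair) were exposed to compounds. Growth inhibition was measured against vehicle-treated controls.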

[5] = NCI Yeast Anticancer Drug Screen. Data for the bub3 strain (AID 167); conditions: S. cerevisiae bub3 mutant strain, at 50.0 µM, stronger effect = higher value
Method in brief: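 Mutant yeast screening strain plus compound; vehicle-treated cultures serve as the 0% inhibition reference.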

[6] = NCI Yeast Anticancer Drug Screen. Data for the mlh1 rad18 strain (AID 175); conditions: S. cerevisiae mlh1 rad18 strain growth inhibition; at 50.0 µM; stronger effect = higher value
Method in brief: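 Growth inhibition of the yeast strain was measured after compound exposure and expressed relative to vehicle-treated controls. The strain carries defined defects in DNA damage repair.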

Measured: growth inhibition

CCc1c(O)cc(=O)oc1-c1ccc(OC)c(OC)c1
inactive: [1] 21% | [2] -16.2% | [3] 2.15% | [4] 6.05% | [5] -6.9% | [6] -26.6%

C[N+](C)(C)C1CC([N+](C)(C)C)C2c3ccccc3C21 (stereo unspecified)
inactive: [1] -15.2% | [2] 23.1% | [3] 1.95% | [4] -9.05% | [5] -3.35% | [6] 3.9%

OCc1ccc(CO)o1
inactive: [1] 17.8% | [2] 15.7% | [3] -16.4% | [4] -1.55% | [5] 24.1% | [6] 5.4%

CCOC(=O)Cn1c(=O)c(-c2ccccc2NC(C)=O)nc2ccccc21
inactive: [1] -12.3% | [2] -3.65% | [3] -7.9% | [4] -6.1% | [5] 0.4% | [6] -14.1%

CCCCOC(=S)Nc1ccc(S(=O)(=O)c2ccc(NC(=S)OCCCC)cc2)cc1
inactive: [1] 23.4% | [2] 0.15% | [3] 13.4% | [4] 9.35% | [5] -4.9% | [6] -9.65%

O=C(O)c1[nH]c(=O)[nH]c(=O)c1Br
inactive: [1] -4.3% | [2] -22.9% | [3] -9.75% | [4] -40.5% | [5] -15.7% | [6] -17.6%

N#Cc1ccc(CC(=O)O)cc1
inactive: [1] 25.2% | [2] -16.5% | [3] 6.9% | [4] 0.35% | [5] -7.95% | [6] -7.75%

BrCCCCCOc1ccc(-c2c3ccccc3c(-c3ccc(OCCCCCBr)cc3)c3ccccc23)cc1
inactive: [1] 11.4% | [2] 18.1% | [3] 12.8% | [4] 0.05% | [5] -12.9% | [6] 12.8%

S=C1CC(c2ccccc2)Sc2cc(Cl)ccc2N1 (stereo unspecified)
inactive: [1] -15.5% | [2] -4.35% | [3] 4.9% | [4] 15.6% | [5] -2.45% | [6] -2.95%

CC(C)(C)OC(=O)CC1(C)NC(C(=O)O)C(C)(C)S1 (stereo unspecified)
inactive: [1] 13.3% | [2] -0.65% | [3] -10.9% | [4] -9.75% | [5] 14.8% | [6] 10.8%

Cc1ccc(C2OC(N)=C(O)C2=O)cc1 (stereo unspecified)
inactive: [1] -43% | [2] 10.2% | [3] -4% | [4] -26.4% | [5] 1.85% | [6] 9.5%

COC(c1ccccc1)(c1ccccc1)c1cc(NS(=O)(=O)c2ccccc2)ccc1NS(=O)(=O)c1ccccc1
inactive: [1] 14.2% | [2] 3.9% | [3] 13% | [4] -17.1% | [5] -4.7% | [6] 8.05%

O=S(=O)(c1cccc(C(F)(F)F)c1)N(CCCCCN(S(=O)(=O)c1cccc(C(F)(F)F)c1)S(=O)(=O)c1cccc(C(F)(F)F)c1)S(=O)(=O)c1cccc(C(F)(F)F)c1
inactive: [1] -12.2% | [2] 2.95% | [3] 0.2% | [4] 21.3% | [5] 11.9% | [6] 10.2%

COc1ccc(N=Cc2cc(OC)c(OC)c(OC)c2)cc1
inactive: [1] -12.4% | [2] -9.6% | [3] 1.5% | [4] -3.55% | [5] -12.9% | [6] 0.95%

CC1(C)CCC(C2=CC(=O)c3c(O)ccc(O)c3C2=O)O1 (stereo unspecified)
inactive: [1] -8.25% | [2] -17.1% | [3] 10.5% | [4] 17.9% | [5] -12.6% | [6] -2.8%

COc1ccc(N2C(=O)CSC2=S)cc1
inactive: [1] 58.6% | [2] 0% | [3] 24.1% | [4] -9.15% | [5] -4.85% | [6] 33.1%

O/N=C\c1cc2ccccc2c[n+]1Cc1ccc2ccccc2c1Br
inactive: [1] 9.25% | [2] 32.1% | [3] 44.6% | [4] 48% | [5] 2.9% | [6] 38.8%

O=C(C1C2C=CC(C2)C1C(=O)N1CCCCC1)N1CCCCC1 (stereo unspecified)
inactive: [1] 2.5% | [2] 25.4% | [3] 13.2% | [4] -1.8% | [5] 12.3% | [6] 11.5%

COC(=O)NC(Nc1ccc(Cl)cc1Cl)(C(F)(F)F)C(F)(F)F
inactive: [1] 44.6% | [2] 6.7% | [3] 12.2% | [4] 20.6% | [5] 30.1% | [6] 16.6%

CC1=CCCCC1(C)/C(C)=N/Nc1ccc([N+](=O)[O-])cc1[N+](=O)[O-] (stereo unspecified)
inactive: [1] 2.05% | [2] 7.3% | [3] 2.8% | [4] 2.75% | [5] -1.4% | [6] -15.3%

C1=CC2=CC=CC3c4nc5ccc6ccccc6c5nc4C(=C1)C23 (stereo unspecified)
inactive: [1] 11.4% | [2] -9.3% | [3] -0.9% | [4] 4.25% | [5] -2.55% | [6] 8.75%

C=CCSc1nc2ccc(N3C(=O)CCC3=O)cc2s1
inactive: [1] 15.4% | [2] -11.7% | [3] -10.6% | [4] 10.2% | [5] 6.05% | [6] 4%

CC(=O)OCCC12CCC(CC1Cl)C2(C)C (stereo unspecified)
inactive: [1] -1.45% | [2] -9.7% | [3] 9.85% | [4] 24.7% | [5] -3.05% | [6] -3.55%

Fc1ccc(N2C(c3ccccc3)=N[C@@H](N3CCOCC3)[C@@H]2N2CCOCC2)cc1
inactive: [1] 21.4% | [2] 11.2% | [3] 4.2% | [4] -19.9% | [5] -2.2% | [6] 20%

CCCCCCCCCCCCCCCCCCNc1nc(=O)n(C2CC(O)C(COP(=O)(O)O)O2)cc1F (stereo unspecified)
inactive: [1] 12.9% | [2] 12.6% | [3] 16.8% | [4] 17% | [5] 9.25% | [6] -23%

CNC(=O)c1ccccc1S(=O)Cc1ccc(Br)cc1 (stereo unspecified)
inactive: [1] -19.1% | [2] -30.2% | [3] -17.6% | [4] 8.35% | [5] 22.7% | [6] -0.95%

Nc1nc(-c2ccccc2)cc(-c2cc(-c3ccccc3)nc(N)n2)n1
inactive: [1] 12.8% | [2] -8.35% | [3] -18.9% | [4] -1.5% | [5] -5.95% | [6] 10.3%

C1Cc2nnnn2C1
inactive: [1] -7.4% | [2] -20.1% | [3] 0.9% | [4] -2.85% | [5] -7.95% | [6] 12.6%

CCN(C(=N)C#N)c1ccccc1
inactive: [1] 29.8% | [2] 13.2% | [3] 10.1% | [4] 24.4% | [5] 29.9% | [6] 27.1%

CCN(CC)CCCC(C)n1c(-c2ccc(OC)cc2)nc2cc(Cl)ccc21 (stereo unspecified)
inactive: [1] -0.65% | [2] 8.5% | [3] 26.9% | [4] 10.1% | [5] 6.55% | [6] 4.6%

C=CCCC(=O)CC(=O)OCC
inactive: [1] -25.1% | [2] -22.7% | [3] -10.7% | [4] 10.3% | [5] -8% | [6] 6.15%

NC1CCC(P(=O)(O)O)CC1 (stereo unspecified)
inactive: [1] -0.35% | [2] 3.45% | [3] -4.75% | [4] -9.65% | [5] -6.2% | [6] -5.1%

O=C1c2cc([N+](=O)[O-])sc2C(=O)c2c([N+](=O)[O-])csc21
active: [1] 91% | [2] 93% | [3] 92.5% | [4] 91.4% | [5] 92.1% | [6] 91.3%

O=C(Nc1ccc(Cl)c(Cl)c1)Oc1ccc(Cl)cc1C(=O)Nc1ccccc1
inactive: [1] -13.8% | [2] -2.6% | [3] 29.1% | [4] -7.4% | [5] 28.1% | [6] 37.6%

O=[N+]([O-])c1ccc(S(=O)(=O)N/N=C/c2ccco2)cc1
inactive: [1] 14.6% | [2] 5.95% | [3] 0.9% | [4] 9.75% | [5] 13.2% | [6] 23.9%

CC(=O)c1ccc(C(=O)O)cc1
inactive: [1] 13.7% | [2] -11.6% | [3] 2.45% | [4] -0.15% | [5] -4.3% | [6] 6.15%

O=C1c2ccccc2C(=O)N1CC(O)CCl (stereo unspecified)
inactive: [1] -21.3% | [2] -30.4% | [3] -0.45% | [4] 12% | [5] -14.5% | [6] -26.5%

CC(C)(O)/C1=C/C=C/CCCCCCCCCC1
inactive: [1] 13.8% | [2] 14.9% | [3] 50.1% | [4] 5.75% | [5] 14.8% | [6] 16.9%

COc1ccc(-c2onc3ccc(Cl)cc23)cc1
inactive: [1] -9.1% | [2] 4.1% | [3] 17.4% | [4] -63.5% | [5] 7.35% | [6] 21.4%

CC(=O)Nc1ccccc1-c1nc2cccnc2[nH]c1=O
inactive: [1] -9.6% | [2] 6.15% | [3] 2.65% | [4] -5.35% | [5] -1.85% | [6] -11.9%

C/C(=N\NC(N)=O)c1sc(-c2nc(C)c(/C(C)=N/NC(N)=O)s2)nc1C
inactive: [1] 32.8% | [2] 22.8% | [3] 20.9% | [4] 43.3% | [5] -16.1% | [6] 27.5%
